Usually inhibition stands for the change of the read-out against control, counted positive when it falls.

Calls of active or inactive are those of the source.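 How the source made its calls, unless noted: active means inhibition of the reporter signal at or above 50%; inactive means inhibition below 50%.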

This is an account of results in PubChem BioAssay.

A short description of test [1]: inhibitors of TNFa-induced NFkB p65 translocation, primary screen, imaging, HUVEC, MLSMR starter and 10KST1 sets (AID 438;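 active means inhibition above 20% together with a positive visual image hit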;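 further: compound added about 3h40 before a 20 min TNFalpha stimulation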;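 on inhibition: signal is the nuclear over cytoplasmic p65 intensity ratio per well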). The conditions noted are these: HUVEC TNFa-induced p65 nuclear translocation; cell count: measured here: nuclei count (cytotoxicity indicator), at 2.08 µM; inhibition: at 2 µM, stronger effect = higher value, 0% TNFa-plus-vehicle, 100% no-TNFa wells.
Test [2] in a line: inhibitors of mutant huntingtin aggregation, primary screen, imaging, exon1htt(103Q)mCFP cells, high-content imaging (AID 483;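 active means visual image review flags a hit and inhibition of aggregation exceeds 20%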;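 further: compound exposure lasted 3 days before fixation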;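 on nuclei count: percent of the per-plate median nuclei count of sample wells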). The conditions noted are these: exon1htt(103Q)mCFP cell line, aggregate imaging, at 2 µM; inhibition of aggregation: stronger effect = higher value; nuclei count: measured here: cell count, toxicity.
A short description of test [3]: inhibitors of E-selectin induction by TNFa, primary screen, imaging, HUVEC, immunofluorescence, MLSMR starter and 10KST1 sets (AID 487;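 active means visually confirmed hit in the image check and inhibition above 20%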;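 on inhibition: signal is fraction of cell area covered by stained E-selectin grains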;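 on nuclei count: 100% = median nuclei count of all wells on the same plate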). Conditions: HUVEC TNFalpha-induced E-selectin immunofluorescence imaging, at 2 µM; inhibition: stronger effect = higher value; nuclei count: measured here: cell number, toxicity.
Test [4] concerns the target Voltage-gated potassium channel subunit beta-2 (Rattus norvegicus) (UniProt P62483). As to the kind of experiment: KvBeta enzyme negative modulators, primary screen, biochemical, NADPH fluorescence (AID 622;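 active means fluorescence slope higher than the sample average by over 3 SD, cut at about -0.22 in these data, passing the limit was not always enough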;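 further: slope of raw intensity against log time taken from 70 to 1610 s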). Conditions: recombinant KvBeta, 4-cyanobenzaldehyde reduction, at 10 µM, stronger effect = higher value.
Test [5] has the same target. As to the kind of experiment: KvBeta positive modulators, primary screen, biochemical, NADPH fluorescence (AID 623;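 active means NADPH fluorescence slope more negative than the mean of all samples by about 3 SD, 99.7% confidence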;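 further: fluorescence intensity change per second fitted from 20 to 320 s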). The conditions noted are these: Recombinant KvBeta, NADPH fluorescence decrease slope, 10 min; at 10 µM; stronger effect = lower value.
Test [6] addresses Alpha-2C adrenergic receptor (Homo sapiens) (UniProt P18825). Description: modulators of alpha2C/GIRK thallium flux, primary screen, cell-based, HEK293 alpha2C/GIRK1/2 (AID 624;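 active means fluorescence slope after compound addition differing from the mean of all screened samples at 99.7% confidence, in either direction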;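 further: slope of fluorescence ratio to pre-addition baseline per second over 15 to 24 s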). The conditions noted are these: thallium flux BTC fluorescence, at 10 µM, actives lie on both sides.
Test [7] in a line: inhibitors of Sendai virus-induced IRF3 signaling, primary screen, TLR/RLR signaling modifier project, cell-based, Sendai virus stimulus, luciferase, 10K MLSCN set (AID 602276;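 active means inhibition at or above 50% at 10 µM; inactive means inhibition below 50%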;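 further: firefly luciferase from ISG56 promoter only with Renilla not read in this screen; 0% = Sendai virus plus DMSO and 100% = medium plus DMSO without virus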). The conditions noted are these: HEK293 RL24 IRF3 luciferase reporter, at 10 µM, stronger effect = higher value. (In a reporter assay the amount or activity of a reporter protein is the signal.)
Test [8] is described as follows: inhibitors of poly I:C-induced TLR3 signaling, primary screen, cell-based, poly I:C stimulus, luciferase, 10K MLSCN set (AID 602277). The conditions noted are these: HEK293-TLR3 RL24 IRF3 luciferase reporter, at 10 µM, stronger effect = higher value.

Sequence of Alpha-2C adrenergic receptor (Homo sapiens) (P18825 whole entry, looked up): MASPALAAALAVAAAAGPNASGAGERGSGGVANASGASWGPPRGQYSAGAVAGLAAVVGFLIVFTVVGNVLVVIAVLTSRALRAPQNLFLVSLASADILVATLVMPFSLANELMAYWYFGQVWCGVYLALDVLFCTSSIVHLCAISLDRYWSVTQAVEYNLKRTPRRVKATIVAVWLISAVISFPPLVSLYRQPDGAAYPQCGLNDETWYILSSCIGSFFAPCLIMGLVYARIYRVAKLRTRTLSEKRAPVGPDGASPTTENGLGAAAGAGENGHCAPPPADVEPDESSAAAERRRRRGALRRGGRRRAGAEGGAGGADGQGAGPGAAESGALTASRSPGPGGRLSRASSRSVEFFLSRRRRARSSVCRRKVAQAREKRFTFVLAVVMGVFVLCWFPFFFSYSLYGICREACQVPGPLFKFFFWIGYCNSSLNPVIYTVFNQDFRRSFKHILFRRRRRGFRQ
Sequence of Voltage-gated potassium channel subunit beta-2 (Rattus norvegicus) (P62483 whole entry, looked up): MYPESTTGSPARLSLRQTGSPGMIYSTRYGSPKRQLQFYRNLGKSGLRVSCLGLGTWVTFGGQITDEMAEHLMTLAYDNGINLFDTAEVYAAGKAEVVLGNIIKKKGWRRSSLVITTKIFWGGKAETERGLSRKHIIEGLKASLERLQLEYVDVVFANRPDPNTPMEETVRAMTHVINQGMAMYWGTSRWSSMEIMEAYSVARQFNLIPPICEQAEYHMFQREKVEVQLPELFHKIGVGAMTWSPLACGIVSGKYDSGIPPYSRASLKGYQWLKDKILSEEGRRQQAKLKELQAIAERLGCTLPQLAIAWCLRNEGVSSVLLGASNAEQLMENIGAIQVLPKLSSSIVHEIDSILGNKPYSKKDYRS

Consider `COC(=O)CC(C(=O)Nc1cc(C(=O)OC)cc(C(=O)OC)c1)N1CCN(C)CC1` (centres undefined), for which the cell count in test [1] worked out at 661. Moreover, the inhibition was -7.5% (inactive) in test [1], -105% (inactive) in test [3], -2.88% (inactive) in test [7] and 9.86% (inactive) in test [8]. Further, the inhibition of aggregation in test [2] was -3.2% (inactive). The nuclei count was found to be 99.8% in test [2] and 107% in test [3]. Also, in test [4], the fluorescence slope is -0.547 (inactive). The NADPH fluorescence slope in test [5] was -4.3e-05 (inactive). In test [6], the slope is 0.00646 (inactive).
Consider `CCCCNC(=O)OCCNC(=O)NC`, for which the cell count in test [1] was determined as 314. The inhibition in test [1] was 2.9% (inactive); in test [3], -62.2% (inactive); in test [7], 7.22% (inactive); in test [8], 2.44% (inactive). The inhibition of aggregation in test [2] was -7.8% (inactive). For the same compound, the results for the nuclei count in test [2] and in test [3] were 100% and 107%, respectively. The fluorescence slope in test [4] is -0.317 (inactive). The NADPH fluorescence slope in test [5] was -2.2e-05 (inactive). Moreover, the slope in test [6] was 0.00519 (inactive).
`Cc1[nH]nc2c1C(c1ccc(F)cc1)C1=C(CC(C)(C)CC1=O)N2` (centres undefined): the cell count in test [1] amounted to 561. Also, the inhibition in test [1] is -30.6% (inactive); in test [3], -52.8% (inactive); in test [7], 10.5% (inactive); in test [8] it was 32.3% (inactive). Besides, the inhibition of aggregation in test [2] is 4.4% (inactive). For the same compound, the nuclei count was 98.7% in test [2] and 102% in test [3]. In addition, the fluorescence slope in test [4] is -0.451 (inactive). For the same compound, the NADPH fluorescence slope in test [5] is -8.1e-06 (inactive). For the same compound, the slope in test [6] is 0.00591 (inactive).
Take `CCOC(=O)c1ccc2[nH]c(C)c(CN3CCN(C)CC3)c(=O)c2c1`: in test [1], the cell count turned out to be 332. Moreover, the inhibition in test [1] was 6.1% (inactive); in test [3], 20.8% (inactive); in test [7], -4.42% (inactive); in test [8], 21.9% (inactive). The inhibition of aggregation in test [2] was 11.1% (inactive). Moreover, the nuclei count was found to be 89.7% in test [2] and 112% in test [3]. Further, the fluorescence slope in test [4] is -0.471 (inactive). Also, the NADPH fluorescence slope in test [5] is -4e-05 (inactive). Further, the slope in test [6] was 0.00513 (inactive).
Take `CCCCOCP(=O)(CCCC)COCCCC`: the cell count in test [1] was determined as 369. For the same compound, the inhibition in test [1] is 0% (inactive); in test [3], -35.3% (inactive); in test [7], 11.3% (inactive); in test [8], 22% (inactive). Moreover, in test [2], the inhibition of aggregation is 8.7% (inactive). Also, the nuclei count in test [2] amounted to 88.5%; in test [3], 100%. The fluorescence slope in test [4] is -0.459 (inactive). Further, in test [5], the NADPH fluorescence slope is -8.4e-05 (inactive). In test [6], the slope is 0.00748 (inactive).
With `COc1ccc(C2=NOC(C(=O)Nc3cc(Br)ccc3O)C2)cc1OC` (centres undefined), in test [1], the cell count was 672. In addition, the inhibition is -12.2% (inactive) in test [1], -73.1% (inactive) in test [3], 9.82% (inactive) in test [7] and 34.8% (inactive) in test [8]. Moreover, the inhibition of aggregation in test [2] is -2.8% (inactive). Further, the nuclei count in test [2] was found to be 102%; in test [3], 106%. Also, in test [4], the fluorescence slope was -0.459 (inactive). Besides, the NADPH fluorescence slope in test [5] was -3.2e-05 (inactive). In addition, the slope in test [6] is 0.00665 (inactive).
`COc1ccc(C(C)N2CC34C=CC(O3)C(C(=O)OCC(C)C)C4C2=O)cc1` (centres undefined): the cell count in test [1] was found to be 589. Besides, the inhibition in test [1] is 9.1% (inactive); in test [3], 8.2% (inactive); in test [7], 13.5% (inactive); in test [8], 23.7% (inactive). The inhibition of aggregation in test [2] was 3.8% (inactive). Further, the nuclei count stood at 75.7% in test [2] and 93.5% in test [3]. The fluorescence slope in test [4] was -0.541 (inactive). In test [5], the NADPH fluorescence slope was -4.3e-05 (inactive). For the same compound, the slope in test [6] is 0.00626 (inactive).
For the compound `Cc1cc(C(=O)NCc2ccc(S(N)(=O)=O)cc2)cs1`, the cell count in test [1] came to 321. Besides, the inhibition in test [1] was 4.7% (inactive); in test [3], 9.5% (inactive); in test [7] it was 13.4% (inactive); in test [8], 10.9% (inactive). Also, in test [2], the inhibition of aggregation is -10.8% (inactive). Further, the nuclei count is 108% in test [2] and 91.3% in test [3]. Besides, in test [4], the fluorescence slope was -0.63 (inactive). In addition, the NADPH fluorescence slope in test [5] was -2.4e-05 (inactive). The slope in test [6] is 0.00394 (inactive).
With `COc1ccccc1C(=O)N1CCN(C(=O)COc2cccc(C)c2)CC1`, the cell count in test [1] was 430. Further, the inhibition is -5.5% (inactive) in test [1], -52.5% (inactive) in test [3], 14% (inactive) in test [7] and 23.5% (inactive) in test [8]. Further, in test [2], the inhibition of aggregation was 11.7% (inactive). In addition, the nuclei count in test [2] was found to be 94.2%; in test [3], 102%. For the same compound, in test [4], the fluorescence slope is -0.288 (inactive). Moreover, in test [5], the NADPH fluorescence slope is -5.4e-05 (inactive). For the same compound, the slope in test [6] is 0.00401 (inactive).
Regarding `CCC(C)(C)NC(=O)CN(Cc1ccc2c(c1)OCO2)C(=O)CCC(=O)Nc1ccccn1`, the cell count in test [1] worked out at 517. Moreover, the inhibition is -20.9% (inactive) in test [1], -59.2% (inactive) in test [3], 12.5% (inactive) in test [7] and 21.6% (inactive) in test [8]. For the same compound, the inhibition of aggregation in test [2] was -0.5% (inactive). Further, the figures for the nuclei count in test [2] and in test [3] were 92.4% and 114%, respectively. The fluorescence slope in test [4] is -0.403 (inactive). For the same compound, the NADPH fluorescence slope in test [5] is -6.3e-05 (inactive). Besides, the slope in test [6] is 0.00669 (inactive).
In the case of `N#Cc1ccc(-c2csc(NC(=O)C3CC3)n2)cc1`, the cell count in test [1] turned out to be 718. Further, the inhibition is -9.6% (inactive) in test [1], -25.2% (inactive) in test [3], -27.3% (inactive) in test [7] and -86% (inactive) in test [8]. For the same compound, the inhibition of aggregation in test [2] was 33.4% (inactive). For the same compound, the nuclei count in test [2] came out at 93.9%; in test [3] it was 116%. In addition, in test [4], the fluorescence slope was -0.502 (inactive). In addition, the NADPH fluorescence slope in test [5] is -1.9e-05 (inactive). The slope in test [6] is 0.00647 (inactive).
Consider `CCOCC(=O)Nc1sc2c(c1C(=O)OCC)CCCC2`, for which, in test [1], the cell count is 300. Also, the inhibition in test [1] is -1.6% (inactive); in test [3], -39.3% (inactive); in test [7], 9.19% (inactive); in test [8] it was 14% (inactive). For the same compound, in test [2], the inhibition of aggregation is 16.6% (inactive). Also, the nuclei count was 65.8% in test [2] and 116% in test [3]. Further, the fluorescence slope in test [4] was -0.347 (inactive). The NADPH fluorescence slope in test [5] is -5.2e-05 (inactive). In addition, in test [6], the slope is 0.00551 (inactive).
For the compound `Cc1ccccc1-n1c(SCc2c(C)noc2C)nnc1-c1ccncc1`, the cell count in test [1] worked out at 741. In addition, the inhibition in test [1] is -2.4% (inactive); in test [3], -87% (inactive); in test [7], 6.71% (inactive); in test [8] it was 30.2% (inactive). The inhibition of aggregation in test [2] is -10.7% (inactive). Besides, the nuclei count in test [2] was found to be 103%; in test [3], 115%. The fluorescence slope in test [4] was -0.304 (inactive). Besides, the NADPH fluorescence slope in test [5] is -5.4e-05 (inactive). Also, in test [6], the slope is 0.00424 (inactive).
In the case of `CCSc1nnc(NC(=O)C2CCCN(S(=O)(=O)c3cnc[nH]3)C2)s1` (centres undefined), the cell count in test [1] is 577. In addition, the inhibition is -0.5% (inactive) in test [1], -101% (inactive) in test [3], 9.63% (inactive) in test [7] and 21.5% (inactive) in test [8]. Further, the inhibition of aggregation in test [2] is 10% (inactive). Besides, the nuclei count in test [2] was found to be 101%; in test [3], 125%. Also, the fluorescence slope in test [4] is -0.537 (inactive). For the same compound, in test [5], the NADPH fluorescence slope was -2.1e-05 (inactive). Moreover, the slope in test [6] was 0.00708 (inactive).
